Shown are actives, neighbours in structure and some others; about 2.8% of the full set was active somewhere.
D3 ag: activates the human D3 dopamine receptor | P35462 | D3R DiscoveRx beta-arrestin cells, luminescence, 90 min | max activation, % | 410,000 tested, 0.58% active | AID 652048; in the data active = max activation above about 30%
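Cells at 1500/well, incubated overnight, then treated with pinned compounds (dopamine as control) for 90 min at 37 degrees C. DiscoveRx reagent added for 30 - 60 minutes at room temperature; luminescence read.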
D3 antag: blocks the human D3 dopamine receptor; max response, negative = inhibition, %; D3R cells, DiscoveRx beta-arrestin luminescence, antagonist mode; hits give low values; 360,000 tested, 2.5% active; AID 652054; in the data active = max response below about -50%; inconclusive = no clear call, values can overlap the other calls
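Cells expressing the human receptor were seeded at 1500 cells/well, incubated overnight at 37 degrees C in 5% CO2, then exposed to library compounds with dopamine controls for 90 minutes at 37 degrees C before luminescent detection.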
Giardia killer: Giardia lamblia killing; Giardia lamblia trophozoite viability; activity change, % at 7.66 µM, hits read low; 340,000 tested, 0.15% active; in the data active = activity change below about -80%; inconclusive = between about -30% and that limit;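 also: parasites exposed to compound for two days anaerobically before the ATP read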
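Trophozoite viability was measured as ATP-dependent luminescence, read 15-30 min after reagent addition. Before that, parasites at 100 cells/well were exposed to compounds for 48 h, anaerobically, at 37 deg C.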
B2AR arrestin: agonists driving beta-arrestin recruitment to human beta2-adrenergic receptor; P07550; beta-arrestin recruitment to beta2AR, cell-based reporter; Potency, µM (highest dose often 46.1 µM), hits mostly activators; 330,000 tested, 0.02% active; AID 492947; active = well fitted activation curve with a large enough effect; inconclusive = small, poorly fitted or top-dose-only effect; also: nearly all actives have a fitted effect of over 65% in size
Target sequence (P07550 whole entry, looked up): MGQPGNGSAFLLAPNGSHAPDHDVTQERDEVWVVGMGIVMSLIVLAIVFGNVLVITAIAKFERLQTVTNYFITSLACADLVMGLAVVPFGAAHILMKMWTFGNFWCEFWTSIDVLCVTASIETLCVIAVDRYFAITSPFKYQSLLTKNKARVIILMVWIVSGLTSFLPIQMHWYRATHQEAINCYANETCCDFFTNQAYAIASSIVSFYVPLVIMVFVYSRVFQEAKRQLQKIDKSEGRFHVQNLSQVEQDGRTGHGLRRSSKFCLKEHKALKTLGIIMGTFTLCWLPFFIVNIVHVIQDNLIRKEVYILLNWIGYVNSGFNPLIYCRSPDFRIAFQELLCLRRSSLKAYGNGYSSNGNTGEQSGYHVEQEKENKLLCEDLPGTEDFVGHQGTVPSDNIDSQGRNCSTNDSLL
Hits are given with their value.

Screening CC(=C\c1ccccc1)/C=C1/SC(=S)N(CC(=O)O)C1=O returned D3 ag inactive.
`CN1CCN(c2ncnc3c2c(-c2ccccc2)cn3-c2ccc(F)cc2)CC1` gave D3 ag inactive, D3 antag -63, Giardia killer inactive and B2AR arrestin inactive.
O=[N+]([O-])c1ccc2nc(Cl)nc(-c3ccccc3)c2c1 was read as D3 ag inactive, D3 antag -56, Giardia killer inactive and B2AR arrestin inactive.
For C=C1SC(Nc2c(C)cccc2C)=NC12CCCCC2 the results were D3 ag inactive, D3 antag inactive, Giardia killer inactive and B2AR arrestin inactive.
`CC(=O)NC(c1cccc(F)c1)c1nc(-c2cnn(C)c2)cs1` (stereo unspecified) gave D3 ag inactive and D3 antag -53.
CC(NC(=O)c1cc(-c2ccc(Cl)cc2)on1)c1ccccc1 (stereo unspecified) was read as D3 ag inactive.
Screening CN(C)c1ccc(-c2nn3c(-c4cc(-c5ccccc5)n[nH]4)nnc3s2)cc1 returned Giardia killer inactive.
`COc1ccc(-c2noc(C3CC(=O)N(c4ccc5c(c4)OCCO5)C3)n2)c(OC)c1` (stereo unspecified) gave D3 ag inactive.
Screening O=C1/C(=C\c2ccc([N+](=O)[O-])cc2)CCc2ccccc21 returned D3 ag inactive, D3 antag inconclusive, Giardia killer -90.8 and B2AR arrestin inactive.
`CCN1C(=NCc2cc(OC)c(OC)c(OC)c2)N[C@@H](c2ccccc2)C(C(=O)OC)=C1C` gave D3 ag inactive, D3 antag inconclusive, Giardia killer inactive and B2AR arrestin inactive.
Cc1ccc(Cl)cc1N1CCN(CC(=O)NC2CCCc3ccccc32)CC1 (stereo unspecified) was read as D3 ag inactive, D3 antag inactive, Giardia killer inactive and B2AR arrestin inactive.
For COc1ccc(NC(=O)NCc2cccn2Cc2ccc(F)cc2)cc1OC the results were D3 ag inactive.
For Cc1ncc([N+](=O)[O-])n1CCOC(=O)Nc1ccc([N+](=O)[O-])cc1 the results were D3 ag inactive, D3 antag inactive, Giardia killer -83 and B2AR arrestin inactive.
Screening COc1ccc(NC(=O)c2cc(-c3cc(F)ccc3OC)n[nH]2)c(C)c1 returned D3 ag inactive and D3 antag -51.
For CN1CCN(c2ccc(NC(=O)CN3CCOCC3)cc2F)CC1 the results were D3 ag inactive, D3 antag inactive, Giardia killer inactive and B2AR arrestin inactive.
`Nc1nc(Nc2ccccc2F)sc1C(=O)c1ccc(Cl)cc1` gave D3 ag inactive.
CC(/C=N/n1c(-c2ccc(Cl)cc2)n[nH]c1=S)=C\c1ccco1 was read as D3 ag inactive, D3 antag inactive, Giardia killer inactive and B2AR arrestin inactive.
For C=C[C@]1(C)C[C@@H](OC(=O)CSC(C)(C)CNC(=O)[C@H](N)C(C)C)[C@]2(C)[C@H](C)CC[C@]3(CCC(=O)[C@H]32)[C@@H](C)[C@@H]1O the results were D3 ag inactive.
COc1ccc(C(c2nnnn2C2CCCCC2)N2CCN(C/C=C/c3ccccc3)CC2)cc1 (stereo unspecified) was read as D3 ag inactive and D3 antag -84.
Screening CCOc1cc(/C=N/NC(=O)c2cccc([N+](=O)[O-])c2)ccc1OS(=O)(=O)c1ccccc1 returned D3 ag inactive, D3 antag -61.2, Giardia killer inactive and B2AR arrestin inactive.
COc1cnc(-c2ccccn2)nc1Sc1ccc(C)cc1 was read as D3 ag inactive, D3 antag inactive, Giardia killer inactive and B2AR arrestin inactive.
For CCN1C(=O)[C@H]2[C@@H](c3ccc(-c4ccc(F)cc4)c(OC)c3)N[C@@](C)(C(=O)OC)[C@H]2C1=O the results were D3 ag inactive, D3 antag -51, Giardia killer inactive and B2AR arrestin inactive.
For Cc1ccc(C(=O)Oc2cc(C)n(C)c(=O)c2)cc1 the results were D3 ag 35, D3 antag inactive, Giardia killer inactive and B2AR arrestin inactive.
`O=c1[nH]c(C(F)(F)F)nc2ccccc12` gave D3 ag inactive, D3 antag -60, Giardia killer inactive and B2AR arrestin inactive.
CCOC(=O)Cc1nn(CC)c(=O)c2ccccc12 was read as D3 ag inactive, D3 antag inactive, Giardia killer inactive and B2AR arrestin inactive.
